# PubChem BioAssay (NCI)
# “And” between values parts separate entries of the source, which are not always exact repeats. Equal values may be shown once. This is part of a sample that, as a whole, favours compounds with a hit. Of some 83,000 tested, about 20% had one in any assay.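 Testing used 96-well plates and a 48-hour single-concentration exposure. Example: -40 means 40% of the starting cells died.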 A number with no mark means an inactive call. The source made the active and inactive calls. How the source made its calls: active means growth percent below 10; inactive means the rest.
# System: MDA-MB-468 breast
# Experiment: NCI-60 one-dose screen, 48 h (100 = growth as untreated, 0 = no growth, -100 = all killed)
# Settings: 10 µM unless noted
row,Compound,growth
1,C=C1C(=O)O[C@H]2[C@H]1CC/C(COC(=O)NCc1[nH]nc3ccccc13)=C\CC[C@@]1(C)O[C@@H]21,20.4%
2,COc1cc2nc(Nc3cccc(NC(C)=O)c3)nc(N)c2cc1OC,88.8%
3,CCCCCCCCCCCCCCCCCCn1cc(COc2ccc(C=O)cc2)nn1,104%
4,COC(=O)[C@]12CCC(C)(C)C[C@H]1[C@H]1C(=O)C[C@@H]3[C@@]4(C)c5c([nH]c6ccccc6c5=O)C(C)(C)[C@@H]4CC[C@@]3(C)[C@]1(C)CC2,34.5%
5,Cc1ccc(N)cc1CN1C(=O)c2ccccc2C1=O,107%
6,CCOc1ccc([C@@H]2[C@@H](Oc3ccccc3)C(=O)N2c2cc(OC)c(OC)c(OC)c2)cc1,29.4%
7,C=CCOc1cccc(/C=C/C(=O)c2sc(Nc3cccnc3)nc2C)c1,47.5%
8,Cc1ccc(S(=O)(=O)Oc2ccccc2-c2ccccc2)cc1,-3.07% (active)
9,Cc1cc(NC(=O)Nc2cccc3ccccc23)no1,107%
10,COc1cc(-c2nc3cc(Cl)c(Cl)cc3[nH]2)ccc1OCC(=O)N=Nc1c(O)[nH]c2ccc(Cl)cc12,-56.3% (active)
11,CCCCN1CCCn2c1nc1c2c(=O)n(CCC)c(=O)n1CCC,101%
12,O=C(CSc1nc2ccc([N+](=O)[O-])cc2[nH]1)Nc1ccc([N+](=O)[O-])cc1,-12.4% (active)
13,CCc1c(C)c2cc3nc(NCc4ccccc4)oc3c(C)c2oc1=O,68.2%
14,COC(=O)/C=C\C(=O)OC,112%
15,COc1cc(CNC(=O)CCCC/C=C/C(C)C)ccc1OCc1cn(-c2ccc([N+](=O)[O-])cc2)nn1,77.4%
16,O=C(O)c1ccc(-n2cc(CNc3ccc(F)cc3)c(-c3ccc(C(F)(F)F)cc3)n2)cc1,83.2%
17,CC(N)C(=O)NNc1n[nH]c(=S)n1N (stereo unspecified),82%
18,CC(C(C(=O)N1CCCCC1)N1CCCCC1)N1CCCCC1 (stereo unspecified),115%

row,Compound,growth
1,CC(C)(C)c1cc(O)c(O)c(C(C)(C)C)c1,40.4%
2,COc1ccc(C(=O)OC2C(OC3C(O)COC(O[C@H]4C[C@H]5[C@@H]6CC=C7C[C@@H](O)CC[C@]7(C)[C@H]6CC[C@]5(C)[C@H]4[C@H](C)C(=O)CCC(C)C)C3OC(N)=O)OCC(O)C2O)cc1 (stereo partly specified),-24.5% (active)
3,CC1(C)CC(=O)C2=C(C1)N(c1ccc(F)cc1F)C(N)=C(C#N)C2c1cc(Br)ccc1F (stereo unspecified),92.9%
4,OC1(c2ccc(Cl)c(C(F)(F)F)c2)CCN(CCCC(c2ccc(F)cc2)c2ccc(F)cc2)CC1,-86% (active)
5,O=C1/C(=N\c2cc(=O)[nH]n2S(=O)(=O)c2ccccc2)Nc2ccccc21,106%
6,c1ccc(-c2cc3n4c(-c5ccccc5)nn(-c5ccccc5)c4cnc-3n2)cc1,70.2%
7,O=[N+]([O-])c1c(S(=O)(=O)O)cc2cc(S(=O)(=O)O)ccc2c1[N+](=O)[O-],111%
8,CC(C)CNC(=O)c1ccccc1C(=O)NC1(C(=O)NCC(C)C)CCCC1,101% and 121%
9,C=CC(=O)N1CCC[C@H](n2c(=O)n(-c3ccc(Oc4ccccc4)cc3)c3c(N)ncnc32)C1,0.223% (active)
10,NS(=O)(=O)c1ccc(-n2nc(C(=O)N/N=C\c3ccc(F)cc3)cc2-c2ccc(Br)cc2)cc1,73.9%
11,C#CCOc1cccc(-c2ncnc3cc(NC(=O)CCl)ccc23)c1,-57.3% (active)
12,Cn1c(=O)n(-c2ccc(C(C)(C)C#N)cc2)c2c3cc(-c4cnc5ccccc5c4)ccc3ncc21,-24.6% (active) and -48.4% (active)
13,CCCc1cc(=O)oc2c(C(=O)CC(C)C)c(O)c(CC=C(C)C)c(O)c12,1.81% (active)
14,O=C(Nc1ncc(Cc2cccc(C(F)(F)F)c2)s1)C1COc2ccccc2O1 (stereo unspecified),77.4%
15,COc1cccc(NC(=O)Nc2ccc(Nc3ncnc4sc5c(c34)CCN(C(=O)CCl)C5)cc2)c1,117%
16,O=C(/C=C/c1ccc(F)cc1)c1ccc(NC(=O)N2CCN(c3cc4c(cc3F)c(=O)c(C(=O)O)cn4C3CC3)CC2)cc1,68.3%
17,O=c1[nH]c(=S)[nH]c(=O)n1Cc1cccc2ccccc12,107%
18,C=CC(C)(O)CCC1C(=C)CCC2C(C)(C)CCCC12C (stereo unspecified),109%
